Measured values published in the supplement of paper PMC3724861.
The full list was thinned out, with hits kept by preference. The true hit rate is not given.

System: T1, Caupolican (Caup) homeodomain DNA-binding domain
T1 sequence: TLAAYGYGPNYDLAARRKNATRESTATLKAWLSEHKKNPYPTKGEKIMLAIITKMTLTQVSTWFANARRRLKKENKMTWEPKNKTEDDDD
Test: PBM E-score (8-mer, recovered from the published 9-mer minima) (E-score (dimensionless, -0.5 to 0.5)); Drosophila protein; higher = stronger relative binding preference, active = 0.31 or more
Experimental: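 Protein binding microarray (PBM): in vitro transcribed/translated Caupolican (Caup) homeodomain DNA-binding domain (residues 214-303) applied at 100 nM to a universal 8-mer PBM array (Agilent AMADID 015681). The 8-mer enrichment score (E-score, range -0.5 to 0.5) was computed, and each 9-mer score is the minimum E-score of its two constituent 8-mers. The E-score is the same for a 9-mer and its reverse complement; 0.31 is the stated binding threshold.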

PBM E-score, active:
CATGTAAC 0.431
ATGACAAC 0.375
ATGTCACA 0.39
GACAAGCA 0.321
GTATAACA 0.338
ACATGGTG 0.366
ACAACATC 0.356
GTATGTTA 0.321
TACAAACA ≥ 0.368
AACATGAC 0.42
AACAAGAC 0.335
ACTACACA ≥ 0.357
TCATGACA 0.313

PBM E-score, inactive:
ATATACAG 0.186
CACCTACA 0.17
GAACACGC 0.254
GAGTAGTA 0.0893
CGTCTGCC -0.188
TACAAAGA 0.239
CAGAAGAG -0.0491
CCCCTGAG -0.149
CCTACAAC 0.21
CATGACAA 0.283
GCATAATA 0.169
GCATCGTA -0.088
CTTGTGCA 0.18
GAATGTAC 0.165
ACTTACAC 0.245
CGCTTCAA -0.0124
CCAAAAAG -0.00726
ATGCAGCC 0.00431
AGCAAGAC 0.0516
ATTTACAC 0.259
GGGGTACA 0.0877
CCTGTTTC 0.17
TCCTCTCA -0.0753
AGGTTAAT 0.0346
AATGTAAT 0.303
GCTCCAGC -0.186
AGGCCCTG -0.09
CCAACACG 0.237
TCTGTAAA 0.0832
AAAGTTGG 0.0235
ATGAACAA 0.286
CTACATCA 0.253
ACCATGGA 0.0206
AACAACGC 0.182
CAAGGACG -0.0604
GTGTCAGA 0.245
CGCAGGAC -0.0855
ACCTACAA 0.171
ATGTCGAA 0.291
GAGCAGAC -0.0808
CAAGTAAG 0.0621
AGCTGTAA 0.166
CAACAAGA 0.241
AGTTACAG 0.189
ACAAACAC 0.301
ACACTCTA 0.0891
GTGTATGA 0.249
GCCATGGA -0.137
CGTGTCAG 0.276
GCCATAAC 0.0397
